Laboratory results from article PMC4336329 (PLoS ONE, 2015).
Among all 310,000 compounds or so, about 14,000 (4.5%) showed an effect of 50% or more. The effect is printed as a negative number. This is one part of a sample in which strong results are shown more often than they occur.

Target: human ether-à-go-go-related gene (hERG) potassium channel (human, UniProt Q12809)
Experiment: primary screen, population patch clamp on CHO cells stably expressing hERG; higher = less effect of the substance
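Also: peak tail current of the secondary pulse compared with the same well before compound.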

Chain of human ether-à-go-go-related gene (hERG) potassium channel (Q12809 whole entry, looked up): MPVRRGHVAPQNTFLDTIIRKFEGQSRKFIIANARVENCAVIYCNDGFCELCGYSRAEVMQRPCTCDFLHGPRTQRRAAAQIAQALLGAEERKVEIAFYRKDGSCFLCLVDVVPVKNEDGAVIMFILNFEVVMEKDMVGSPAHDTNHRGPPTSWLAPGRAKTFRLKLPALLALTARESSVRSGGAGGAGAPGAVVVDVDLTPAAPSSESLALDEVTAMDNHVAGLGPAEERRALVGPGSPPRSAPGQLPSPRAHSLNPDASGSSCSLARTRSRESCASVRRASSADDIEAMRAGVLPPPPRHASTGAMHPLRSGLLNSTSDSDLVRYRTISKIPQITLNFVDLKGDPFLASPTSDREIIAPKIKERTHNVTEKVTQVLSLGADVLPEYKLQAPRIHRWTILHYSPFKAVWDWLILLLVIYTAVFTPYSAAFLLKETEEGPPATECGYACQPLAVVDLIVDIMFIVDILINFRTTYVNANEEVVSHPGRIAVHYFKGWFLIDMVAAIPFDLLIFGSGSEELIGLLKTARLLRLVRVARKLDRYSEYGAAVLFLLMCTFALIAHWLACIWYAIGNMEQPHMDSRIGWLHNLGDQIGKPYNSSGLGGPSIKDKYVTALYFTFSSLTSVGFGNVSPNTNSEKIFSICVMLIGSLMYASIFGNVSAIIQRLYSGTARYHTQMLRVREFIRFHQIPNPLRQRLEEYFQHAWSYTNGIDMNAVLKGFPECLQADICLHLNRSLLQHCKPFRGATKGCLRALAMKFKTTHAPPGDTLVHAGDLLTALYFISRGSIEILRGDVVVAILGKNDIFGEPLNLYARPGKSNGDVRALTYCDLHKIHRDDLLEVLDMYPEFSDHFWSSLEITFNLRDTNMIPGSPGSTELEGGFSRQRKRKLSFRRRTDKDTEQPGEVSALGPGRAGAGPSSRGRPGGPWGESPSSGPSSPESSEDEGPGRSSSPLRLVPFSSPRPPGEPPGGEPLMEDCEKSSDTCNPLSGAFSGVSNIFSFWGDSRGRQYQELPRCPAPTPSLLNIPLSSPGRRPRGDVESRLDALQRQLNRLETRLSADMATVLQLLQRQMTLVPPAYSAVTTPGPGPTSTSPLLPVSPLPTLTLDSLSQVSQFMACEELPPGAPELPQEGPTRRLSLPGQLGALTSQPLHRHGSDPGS

Row | Compound | hERG current change (%, negative = inhibition) at 10uM [%]
1 | O=C(/C=C/c1ccc(F)cc1)NCCCN1CCN(CCCNC(=O)/C=C/c2ccc(F)cc2)CC1 | -73.2
2 | Cc1cc(C)n2nc(SCc3nnc(SCc4ccccc4)s3)nc2n1 | -28.6
3 | COc1cc2c(cc1OC)C(c1ccccc1)N(C(=O)c1cccc(S(C)(=O)=O)c1)CC2 (stereo not shown) | -24
4 | O=C(O)CN1C(=O)/C(=C\c2cc(Br)ccc2OCc2ccc(Cl)cc2)SC1=S | 15.2
5 | CSc1ccc(CNc2cccc3ccccc23)cc1 | 2.23
6 | COc1ccccc1OCC(O)CN1CCOCC1 (stereo not shown) | 15.2
7 | CCN(c1ccccc1)S(=O)(=O)c1ccc(Oc2ccc(C(C)=O)cc2OC)nc1 | -26.2
8 | COc1ccc(C(=O)C2CCCN(Cc3cn[nH]c3-c3ccccc3)C2)cc1OC (stereo not shown) | -74
9 | CCn1c(SCC(=O)Nc2ccccc2)nnc1-c1cccs1 | -70.8
10 | O=C(NCCN1CCCCC1)Nc1ccc(F)cc1 | -13.1
11 | Cc1ccc(C(=O)N[C@@H](C)CN2C3=NC[C@H](C(C)C)N3C[C@H]2Cc2ccc(O)cc2)cc1Br | -77.7
12 | O=C(CCC(=O)Nc1cccc(C(F)(F)F)c1)NCC1CCCO1 (stereo not shown) | 11.1
13 | CCn1cc(C(=O)NCCCN2CC(C)CC(C)C2)c(=O)c2cc(S(=O)(=O)N(C)C3CCCCC3)ccc21 (stereo not shown) | -84.3
14 | CCOC(=O)c1sc2ncnc(OC)c2c1C | 13.3
15 | CC1CCCN(CCCOc2ccc([N+](=O)[O-])cc2)C1.O=C(O)C(=O)O (stereo not shown) | -74.7
16 | Cc1ccc(C)c(S(=O)(=O)N2CCN(CC(=O)NC(=O)NCc3ccccc3)CC2)c1 | -9.97
17 | CC(=O)c1cccc(CN2CCN(Cc3ccc(C)cc3)C(CCO)C2)c1 (stereo not shown) | -69
18 | CCN1CCCC1CNCc1cc(OC)c(OC)c(OC)c1.Cl (stereo not shown) | 1.63
19 | Cc1cccc(NC(=O)c2ccc(NCC3CCCO3)c([N+](=O)[O-])c2)n1 (stereo not shown) | 14.2
20 | CCN(CC(=O)NCc1cccs1)C(=O)COc1ccc(C(C)=O)cc1 | -45.1
21 | CCC(C)NC(=O)C1c2ccccc2C(=O)N1Cc1cc(OC)ccc1OC (stereo not shown) | 9.25

Row | Compound | hERG current change (%, negative = inhibition) at 10uM [%]
22 | COC(=O)c1ccc(N2CCN(S(=O)(=O)c3ccc(C)cc3)CC2)c([N+](=O)[O-])c1 | 4.78
23 | O=C1CC2(CCN(C(=O)c3cccc(F)c3)CC2)Oc2ccccc21 | -75.1
24 | CNC(=O)CN(c1cc(C)ccc1OC)S(=O)(=O)c1ccc(C)cc1 | -0.703
25 | O=C(/C=C/c1ccccc1[N+](=O)[O-])N1CCOCC1 | 15.5
26 | C/C(=N\NC(=O)Cc1ccccc1)c1cccs1 | -4.86
27 | OCCN(Cc1ccccc1)Cc1ccc(Cl)cc1Cl | -14
28 | CC(C)CCOP(N)(=O)Oc1ccccc1 (stereo not shown) | 9.05
29 | CC(C)C(=O)NC(=S)Nc1ccccc1C(F)(F)F | 10.4
30 | Cc1ccc(S(=O)(=O)N2CCCOC2CNC(=O)C(=O)NCc2ccc3c(c2)OCO3)cc1 (stereo not shown) | -13.4
31 | CCCCCCn1c(N(CC)CC)nc2c1c(=O)[nH]c(=O)n2C | -63.6
32 | COc1ccccc1-c1nnc2n1N=C(c1ccc(O)c(O)c1)CS2 | -0.453
33 | N=c1c(S(=O)(=O)c2ccc(Cl)cc2)cc2c(=O)n3ccccc3nc2n1CC1CCCO1 (stereo not shown) | -13.3
34 | Cc1cccc(CC2SC(N)=NC2=O)c1.Cl (stereo not shown) | 19.9
35 | O=C(CCN1CCc2ccccc2C1)Nc1ccccc1 | -24.2
36 | CCCc1[nH]n(-c2ccc([N+](=O)[O-])cc2)c(=O)c1C=NCCCn1ccnc1 | -76.4
37 | COc1ccc(C2C(C#N)=C(N)N(c3sc4c(c3C#N)CCCC4)C3=C2C(=O)CC(C)(C)C3)cc1 (stereo not shown) | -2.99
38 | Clc1ccc(CN(CC2CCCO2)C(c2cccs2)c2nnnn2C2CCCC2)cc1 (stereo not shown) | 3.97
39 | O=c1[nH]c(Sc2ccc([N+](=O)[O-])cc2[N+](=O)[O-])nc2ccccc12 | 9.99
40 | CCCNC(=O)c1ccc2c(c1)S(=O)(=O)c1ccccc1C2=O | -10.9
41 | N#Cc1cnn(-c2cccc(Cl)c2)c1N | 11.6
42 | COc1ccccc1-c1nc(C(=O)NCC2CCCO2)cc2c1[nH]c1ccccc12 (stereo not shown) | -29

Row | Compound | hERG current change (%, negative = inhibition) at 10uM [%]
43 | CC(=O)c1cccc(NC(=O)CCCNC(=O)c2ccc(Cl)cc2)c1 | 2.99
44 | Br.CCCCCCN1Cc2ccccc2C1 | -39.3
45 | COc1cccc(NC(=S)NC2CC3CCCC(C2)N3C2CCCC2)c1 (stereo not shown) | -33.6
46 | COc1ccc(C)cc1S(=O)(=O)NC1CCCCC1C (stereo not shown) | 5.07
47 | CCN(CC(=O)NCc1ccc(F)cc1)C(=O)c1cccnc1SC | -62.9
48 | COc1ccc(C(=O)N/C(=C/c2cccnc2)C(=O)NCc2ccco2)cc1OC | 9.12
49 | Cc1ccc(/C(N)=N/OC(=O)c2ccc3ccccc3c2)cc1 | 0.62
50 | C=CCN(CC=C)C(=S)NC(=O)c1ccc(OC)c(Br)c1 | 5.1
51 | CCOC(=O)[C@@H]1[C@H]2COc3ccc(Br)cc3[C@H]2N2C(=O)N(c3ccc(Br)cc3)C(=O)[C@]12C | 7.88
52 | Cc1ccc2c(C)c(C(=O)N(Cc3cccs3)C3CCS(=O)(=O)C3)oc2c1 (stereo not shown) | -20.8
53 | Cc1ccccc1S(=O)(=O)Cc1ccc(C(=O)NCCN2CCCCC2C)o1 (stereo not shown) | -39.3
54 | O=C(COC(=O)c1ccc(O)cc1O)Nc1cc(-c2ccccc2)nn1-c1ccccc1 | -9.42
55 | COc1ccc(CCNc2cc(C)[nH]c(=O)c2)cc1OC | 29.6
56 | O=S(=O)(CCc1nc2ccccc2o1)c1ccc(Cl)cc1 | -7.14
57 | CC1CCCC(NC(=O)CSc2ccc(F)cc2)C1C (stereo not shown) | 18.7
58 | Br.CCCCCN1C2=NCCN2c2ccccc21 | -71.4
59 | COc1ccc(CCNC(=O)c2c[nH]c3ccccc3c2=O)cc1OC | -1.95
60 | CC1CN(CCCCOc2ccc(F)cc2)CC(C)O1.O=C(O)C(=O)O (stereo not shown) | -42.7
61 | Cc1ccc(-n2c(SCC(=O)Nc3ccc4c(c3)OCCO4)nnc2-c2ccco2)cc1 | -30.9
